Experimental data: PubChem BioAssay AID2535 (National Center for Advancing Translational Sciences (NCATS), 2010)
Calls of active or inactive are those of the source. Calls come from the whole dose curve; as a rule, active = well fitted curve in the direction sought with a large enough effect; inconclusive = small, poorly fitted or top-dose-only effect, or effect the other way, or another doubt; inactive = no such curve, though single readings can be large or run the other way.

What follows are molecules tested against Pyruvate kinase PKLR (Homo sapiens) (UniProt P30613) (assay: Secondary Concentration-Response Assay for Activators of Human Liver Pyruvate Kinase: for Probe SAR). Settings: purified hPK-L, ATP production, Kinase-Glo luminescence; series mostly up to 58.3 µM.
How it was run: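 Purified human liver pyruvate kinase (0.1 nM) incubated 1 h at room temperature with compound, 0.5 mM PEP and 0.1 mM ADP in imidazole buffer pH 7.2; ATP formed read by Kinase-Glo luminescence, normalized to uninhibited wells.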

Pyruvate kinase PKLR (Homo sapiens), sequence (P30613 whole entry, looked up): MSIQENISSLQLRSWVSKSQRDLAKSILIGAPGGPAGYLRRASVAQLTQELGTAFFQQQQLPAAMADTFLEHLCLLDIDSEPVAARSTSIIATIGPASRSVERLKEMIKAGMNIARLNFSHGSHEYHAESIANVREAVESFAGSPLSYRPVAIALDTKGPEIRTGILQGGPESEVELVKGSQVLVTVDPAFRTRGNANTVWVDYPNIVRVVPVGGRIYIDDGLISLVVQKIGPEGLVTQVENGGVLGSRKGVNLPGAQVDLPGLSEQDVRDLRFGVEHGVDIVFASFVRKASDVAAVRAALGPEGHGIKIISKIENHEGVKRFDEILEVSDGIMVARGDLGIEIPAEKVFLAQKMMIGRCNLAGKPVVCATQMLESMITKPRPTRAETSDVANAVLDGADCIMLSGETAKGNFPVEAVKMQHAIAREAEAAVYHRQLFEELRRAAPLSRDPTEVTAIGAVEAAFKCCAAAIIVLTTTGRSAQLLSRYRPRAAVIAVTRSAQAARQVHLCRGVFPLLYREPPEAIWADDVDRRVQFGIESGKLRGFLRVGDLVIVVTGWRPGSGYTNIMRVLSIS

outcome, inactive:
Cc1ccc(NS(=O)(=O)c2cccc(Cl)c2)cc1C
O=C1c2ccccc2C(=O)N1c1cccc(O)c1
Cc1ccc(NS(=O)(=O)c2cc3c(cc2Cl)CCC(=O)N3)cc1C
Cc1ccc(Nc2c(-c3ccc(C)s3)nc3ccccn23)cc1
Cc1ccc(NS(=O)(=O)c2cc3c(cc2N(C)C)CCC(=O)N3)cc1C
O=C1c2ccccc2C(=O)N1c1ccccn1
Cc1ccc(-c2nc3ccc(Cl)cn3c2Nc2ccccc2)o1
O=C1CCc2cc(S(=O)(=O)Nc3ccccn3)ccc2N1
O=C1NS(=O)(=O)c2ccccc21
O=C1CCc2cc(S(=O)(=O)Nc3cccc(-c4ccccc4)c3)ccc2N1
CNc1cccc(S(=O)(=O)N2CCCN(S(=O)(=O)c3ccc4c(c3)OCCO4)CC2)c1
COc1cccc(N2C(=O)c3ccccc3C2=O)n1
O=C1c2ccccc2C(=O)N1Cc1ccncc1
